PubChem BioAssay AID1903 (Southern Research Specialized Biocontainment Screening …, 2009)
Hit rate of the full screen: of about 310,000 compounds, about 1,200 (0.39%) were called active. How the calls were made is not given here. Only a sample is shown. Potency and affinity values are given separately.

These molecules were tested against Large T antigen (Simian virus 40) (UniProt P03070) (assay: SV40 large T antigen inhibitors, biochemical (AID 1903)). Conditions: SV40 large T antigen ATPase/helicase inhibition assay; at 20 µM; active compounds read high.
Large T antigen (Simian virus 40), sequence (P03070 whole entry, looked up): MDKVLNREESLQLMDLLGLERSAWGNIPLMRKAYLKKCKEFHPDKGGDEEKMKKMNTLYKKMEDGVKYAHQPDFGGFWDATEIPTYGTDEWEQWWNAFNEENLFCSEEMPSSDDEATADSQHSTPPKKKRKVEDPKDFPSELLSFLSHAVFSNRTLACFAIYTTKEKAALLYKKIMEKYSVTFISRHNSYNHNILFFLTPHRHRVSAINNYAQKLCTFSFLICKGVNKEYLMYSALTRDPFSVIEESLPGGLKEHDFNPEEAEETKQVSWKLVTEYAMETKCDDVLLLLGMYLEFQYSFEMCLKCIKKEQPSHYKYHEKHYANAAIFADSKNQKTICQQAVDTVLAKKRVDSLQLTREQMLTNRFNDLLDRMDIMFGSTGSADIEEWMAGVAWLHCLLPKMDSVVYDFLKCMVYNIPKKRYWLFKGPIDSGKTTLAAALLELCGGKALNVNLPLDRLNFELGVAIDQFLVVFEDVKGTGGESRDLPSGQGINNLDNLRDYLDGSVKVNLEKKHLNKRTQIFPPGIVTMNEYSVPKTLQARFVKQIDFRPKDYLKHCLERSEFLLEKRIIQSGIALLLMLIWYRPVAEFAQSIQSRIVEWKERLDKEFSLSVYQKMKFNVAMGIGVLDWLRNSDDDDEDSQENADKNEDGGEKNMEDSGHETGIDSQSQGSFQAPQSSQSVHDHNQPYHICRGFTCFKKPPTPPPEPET

inhibition, inactive:
CCCCN(CCCC)CCCNC(=O)C12CN(Cc3ccccc3)CC1C(c1cccc([N+](=O)[O-])c1)=NO2 (stereo not drawn) 6.72%, Cc1cc(NCc2ccccc2)n2ncc(-c3ccccc3)c2n1 3.96%, CC(=O)OC[C@H]1O[C@@H](O/N=C/C[C@@H]2C=C[C@H](OC(C)=O)[C@@H](COC(C)=O)O2)[C@H](OC(C)=O)[C@@H](OC(C)=O)[C@@H]1OC(C)=O 7.46%, Cc1cc(NC(=O)C(C)SCC(=O)Nc2ccc(SC(F)F)cc2)no1 (stereo not drawn) 15.7%, Cc1ccc(C(=O)Cc2cc3ccccc3oc2=O)c(C)c1 9.25%, O=S(=O)(O)c1cc(O)ccc1O 25.8%, Oc1ccc(-c2nc3ccccc3s2)c(O)c1 21%, O=C(Cc1ccccc1)NCc1cccnc1 5.27%, CC(OC(=O)Cc1n[nH]c(=O)c2ccccc12)C(=O)Nc1cccc([N+](=O)[O-])c1 (stereo not drawn) 8.17%, COC(=O)c1cc(NS(=O)(=O)c2ccc(Cl)c(N3C(=O)c4ccc(C(=O)O)cc4C3=O)c2)cc(C(=O)OC)c1 11.3%, CCN1C(=O)C2(C(C(=O)c3cc4ccccc4o3)=C(O)C(=O)N2CCCN2CCOCC2)c2ccccc21 (stereo not drawn) 16.1%, CCN1C(=O)C2(C(C(=O)c3ccc(C)o3)=C(O)C(=O)N2CCCN(C)C)c2ccccc21 (stereo not drawn) 27.5%, CCC(=O)Nc1ccc(C(=O)NNC(=O)c2cccc(C)c2)cc1 5.14%, COc1cc(/C=C/c2ccc3cccc(O)c3n2)c(Br)cc1O 0.04%, COc1cccc2c1-c1c(O)cccc1C2=O 9.33%, O=C(CSc1nnc(-c2cccnc2)n1-c1ccccc1)Nc1ccc2c(c1)OCO2 18.3%, N#Cc1ccsc1NC(=O)CN1C(=O)NC2(CCCC2)C1=O 13.3%, CCCOc1ccc(N2C(=O)CC(NCC#N)C2=O)cc1 (stereo not drawn) 3.6%, Nc1c(-c2ccc(Cl)cc2)cnn1-c1cc(C(F)(F)F)cc(C(F)(F)F)c1 10.5%, O=C(O)C1CC(c2ccccc2)=Nc2ccccc2S1 (stereo not drawn) 19.3%, Oc1ccccc1C1=Nc2ccccc2N=C(c2cccs2)C1 12.3%, CCn1cc(S(=O)(=O)CC(=O)Nc2cc(C)ccc2C)c2ccccc21 3.58%, CC(=O)c1ccc(OCCCC(=O)NC2CCC(C)CC2)cc1 (stereo not drawn) 23.9%, Cc1cccc(-c2noc(CN(C)C(=O)COc3ccccc3)n2)c1 13.7%, Cc1nn(-c2ccccc2)c(C)c1C(=O)Nc1ccc(N2CCOCC2)cc1 26.7%, Cc1nn(-c2ccccc2)c(Cl)c1C(=O)Nc1ccc(N2CCOCC2)cc1 9.69%, C/C(CC(=O)Nc1ccc(N(C)C)cc1)=N\NC(=O)c1ccc([N+](=O)[O-])cc1 22.9%, C/C(CC(=O)Nc1ccc2c(c1)OCCO2)=N\NC(=O)c1ccc([N+](=O)[O-])cc1Cl 3.29%, C/C(CC(=O)NCc1ccco1)=N\NC(=O)c1ccc(Cl)cc1Cl 5.88%, C/C(CC(=O)Nc1ccc(N(C)C)cc1)=N\NC(=O)c1ccc(Cl)cc1 21.9%, Cc1nnsc1C(=O)N1CCCC(N2CCN(c3cccc(C(F)(F)F)c3)CC2)C1 (stereo not drawn) 12.9%, COCC(=O)Nc1ccc2c(c1)OCC(=O)N2Cc1ccccc1F 20.2%, CC(=O)N1CCN(CC(=O)O)CC1 5.47%, Cn1c(N)c(C(=O)Nc2ccccc2)c(=O)[nH]c1=O 5.18%, Cn1c2ccccc2c2cnn(CC(=O)NCCCN3CCN(c4ccccc4F)CC3)c(=O)c21 9.9%, Cc1ccc(NC(=O)Cn2sc3nc(C)cc(C)c3c2=O)c(Cl)c1 5.12%, O=C(CCNC(=O)Cn1ccc2ccccc2c1=O)NCCCN1CCN(c2ccccc2F)CC1 -2.74%, Cc1c(Cl)cccc1NC(=O)Cn1cc(C(F)(F)F)cc(Cl)c1=O 6.09%, COc1ccc(OC)c(CCNC(=O)Cn2nc(C)c3c(C)n(-c4ccccc4)nc3c2=O)c1 2.47%, CCCNC(=O)Cn1sc2nc(C)cc(C)c2c1=O 8.82%, O=C(c1cc([N+](=O)[O-])ccc1Cl)N1c2ccccc2Sc2ccccc21 3.02%, Cc1cc(C)cc(OCc2nnc(SCC(=O)NC3CC3)n2C)c1 -1.01%, CCOC(=O)N1CCC(N2C(=O)c3ccc(C(=O)NCCOC)cc3C2=O)CC1 5.99%, COc1cccc(NC(=O)Nc2cc(C)ccc2OC)c1 2.17%, CCCc1cc(=O)oc2cc(C)cc(OCC(=O)NCC(O)c3ccccc3)c12 (stereo not drawn) 12.5%, Cc1ccc(N2CC(=O)N(NC(=O)Nc3ccc(Cl)c(Cl)c3)CC2=O)cc1 13.8%, O=C(CCC(=O)N1CCN(Cc2ccccc2)CC1)Nc1nnc(C2CCCCC2)s1 13.1%, CSCCC(NC(N)=O)C(=O)Nc1cccc(S(=O)(=O)N2CCOCC2)c1 (stereo not drawn) 2.59%, O=C(CCCOc1ccc(Br)cc1)NNC(=O)c1ccncc1 26.4%, CCc1ccc(NC(=O)c2cc(-c3ccco3)on2)cc1 6.38%, O=C(CSc1cn(Cc2ccccc2)c2ccccc12)NCc1ccc(F)cc1 6.13%, C=CCn1c(SCC(=O)NCCCC)nc2scc(-c3ccco3)c2c1=O 32.9%, C=CCn1c(=S)[nH]c2scc(-c3ccc(C)o3)c2c1=O 7.5%, C=CCn1c(=S)[nH]c2scc(-c3cccs3)c2c1=O 9.96%, C=CCn1c(SCC(=O)N2CCOCC2)nc2scc(-c3ccco3)c2c1=O 22.1%, COc1cc(/C=C/[N+](=O)[O-])ccc1OC(=O)/C=C/c1ccc(F)cc1 17.2%, CC(C)CCN(CCC(C)C)CC(O)Cn1c2ccccc2c(=O)c2ccccc21 (stereo not drawn) 8.16%, CC(=O)c1cccc(NC(=S)NC(=O)c2ccccc2C)c1 -10%
